{"source": "PubChem BioAssay AID540256", "about": "(National Center for Advancing Translational Sciences (NCATS), 2011)", "note": "Hit rate of the full screen: of about 300,000 compounds, about 3,700 (1.2%) were called active. Not shown: some 20% with an inconclusive outcome. The list comes from a sample in which actives are over-represented; it also holds similar structures and randomly drawn compounds. Unmarked numbers belong to inactive results. Calls follow the shape of the full dose curve; tested in HEK293 cells. % is scaled to controls: 0 for no effect and ±100 for the full control effect; potency is read from the fitted curve at half-maximal effect.", "data": [{"assay": "qHTS for Inhibitors of binding or entry into cells for Lassa Virus; also: nearly all actives have a fitted effect of over 50% in size", "conditions": "Lassa virus pseudotype entry inhibition, cell reporter; series mostly up to 37.9 µM; activity change, negative = inhibition: at the top concentration", "values": [{"smiles": "Cc1ccc(S(=O)(=O)Nc2ccc(F)c(S(=O)(=O)N3CCOCC3)c2)cc1", "activity change, negative = inhibition": "6.43%"}, {"smiles": "CCOc1ccc(CN2CCNC(=O)C2CC(=O)NCCCC2CCCC2)cc1", "note": "(stereo not drawn)", "activity change, negative = inhibition": "-20.2%"}, {"smiles": "Cc1ccc(C(=O)Nc2ccc(NC(=O)c3cccs3)cc2)c(C)c1", "activity change, negative = inhibition": "-6.7%"}, {"smiles": "O=S(=O)(Nc1ccc2ccccc2c1)N1CCCCC1", "activity change, negative = inhibition": "-23.8% [at 46.1 µM]"}, {"smiles": "CC(=O)c1ccc(OCCCC(=O)Nc2ccc(C)c(S(=O)(=O)N3CCOCC3)c2)cc1", "activity change, negative = inhibition": "-15.1%"}, {"smiles": "Cc1c(CCO)c(=O)n(-c2ccccc2)n1S(=O)(=O)c1ccc(F)cc1", "activity change, negative = inhibition": "0%"}, {"smiles": "COc1ccc(N2CCN(C(=O)COC(=O)c3cccc(S(=O)(=O)Nc4ccccc4OC)c3)CC2)cc1", "activity change, negative = inhibition": "-29.3%"}, {"smiles": "CCc1ccc(NS(=O)(=O)c2ccc3[nH]cc(C(=O)NCCc4cccc(C)c4)c(=O)c3c2)cc1", "activity change, negative = inhibition": "11.7% [at 46.1 µM]"}, {"smiles": "O=C(OC12CC3CC(CC(C3)C1)C2)c1ccc(NCc2cc(O)ccc2O)cc1", "Potency": "10 µM (active)"}, {"smiles": "Cc1cccc(NC(=S)N2CCC(C(=O)c3ccc(F)cc3)CC2)c1", "activity change, negative = inhibition": "1.61% [at 46.1 µM]"}, {"smiles": "C=CCn1cc(C(=O)NCc2ccc(Cl)cc2)c(=O)c2cc(S(=O)(=O)N(CC)CC)ccc21", "Potency": "0.398 µM (active)"}, {"smiles": "CCCCOc1ccc(C(=O)NN2CCN(C)CC2)cc1", "activity change, negative = inhibition": "-1.96%"}, {"smiles": "CN(N)c1nc(N2CCCC2)nc(N2CCCC2)n1", "activity change, negative = inhibition": "3.32%"}, {"smiles": "CCc1nnc(SCc2c(F)cccc2Cl)c2cc3sccc3n12", "activity change, negative = inhibition": "-13.9% [at 46.1 µM]"}, {"smiles": "CC(Sc1nc2ccccc2c(=O)n1Cc1ccco1)C(=O)c1ccccc1", "note": "(stereo not drawn)", "Potency": "4.11 µM (active)"}, {"smiles": "Cc1ccc(-c2nn(-c3ccc(F)cc3)cc2C(=O)NCC(c2cccs2)N2CCOCC2)cc1", "note": "(stereo not drawn)", "activity change, negative = inhibition": "-4.1%"}, {"smiles": "CCCOc1ccc(C(=O)CCC(=O)OC(C)C(=O)Nc2ccc(NC(C)=O)cc2)cc1", "note": "(stereo not drawn)", "activity change, negative = inhibition": "5.75% [at 46.1 µM]"}, {"smiles": "Cc1cccc(NC(=S)NCc2ccc3[nH]c4c(c3c2)CCCC4)c1", "Potency": "20.6 µM (active)"}, {"smiles": "Cc1cc(=O)[nH]c(N/N=C/c2c(C)nn(-c3ccccc3Cl)c2Cl)n1", "Potency": "11.2 µM (active)"}, {"smiles": "N#Cc1c(N)n(CCOC(=O)c2ccc(Cl)cc2)c2nc3ccccc3nc12", "activity change, negative = inhibition": "9.1%"}, {"smiles": "COc1ccc2nc(/N=C(\\N)NC(=O)Nc3ccccc3)nc(C)c2c1", "activity change, negative = inhibition": "5.9%"}, {"smiles": "Cc1c(C(=O)N2CCCc3ccccc32)oc2ccccc12", "activity change, negative = inhibition": "0.632% [at 46.1 µM]"}, {"smiles": "COc1ccc(COC(=O)N/N=C(\\C)CC(=O)Nc2ccc(Cl)cc2)cc1", "Potency": "0.141 µM (active)"}, {"smiles": "CCN(CC(=O)Nc1ccc(OC)cc1)C(=O)c1ccc(Cl)c(S(=O)(=O)N2CCCC2)c1", "activity change, negative = inhibition": "-5.74%"}, {"smiles": "O=C(CSC(=S)N1CCOCC1)c1ccccc1", "Potency": "14.6 µM (active)"}, {"smiles": "COC(=O)c1ccc(C(=O)OC)c(NC(=S)N2CCN(c3cc(Cl)ccc3C)CC2)c1", "Potency": "4.47 µM (active)"}, {"smiles": "O=C(Nc1cccc(S(=O)(=O)N2CCOCC2)c1)C12CC3CC(CC(C3)C1)C2", "activity change, negative = inhibition": "0.293% [at 46.1 µM]"}, {"smiles": "Cc1cc(Cl)nc(NC(=O)Nc2cccc(Cl)c2)n1", "activity change, negative = inhibition": "-0.962% [at 46.1 µM]"}, {"smiles": "Cc1ccccc1NC(=O)c1cc(S(=O)(=O)N2CCOCC2)cs1", "activity change, negative = inhibition": "11.5%"}, {"smiles": "COC(=O)Cc1c(-c2[nH]c3ccccc3c2CC(=O)OC)[nH]c2ccccc12", "activity change, negative = inhibition": "17.1%"}, {"smiles": "CCOC(=O)C1CCN(C(=O)COc2cccc3ccccc23)CC1", "activity change, negative = inhibition": "17.3% [at 46.1 µM]"}, {"smiles": "O=C(CSC(=S)N1CCOCC1)c1cc(Br)cc(Br)c1O", "activity change, negative = inhibition": "4.47%"}, {"smiles": "Cc1[nH]c2ccc(S(N)(=O)=O)cc2c1C", "activity change, negative = inhibition": "13.6%"}, {"smiles": "CCOc1ccc(N/C=C/C(=O)c2ccccc2)cc1", "Potency": "7.08 µM (active)"}, {"smiles": "CCCCC(CCC(=O)Nc1ccc(C(=O)OCC)cc1)C(=O)O", "note": "(stereo not drawn)", "activity change, negative = inhibition": "5.08%"}, {"smiles": "Cc1cc(Br)ccc1NC(=O)c1cnc(N2CCN(c3ccccn3)CC2)c2ccccc12", "Potency": "16.4 µM (active)"}, {"smiles": "O=C(COc1ccc2oc3c(c2c1)CCCC3)Nc1ccccn1", "activity change, negative = inhibition": "-23.4%"}, {"smiles": "CCOC(=O)CN1C(C(=O)c2ccccc2)=C(OC(=O)C(C)(C)C)c2ccccc2S1(=O)=O", "activity change, negative = inhibition": "10.1% [at 46.1 µM]"}, {"smiles": "Cc1cc(C)c2nc(-c3ccco3)cc(C(=O)O)c2c1", "activity change, negative = inhibition": "-3.99% [at 46.1 µM]"}, {"smiles": "CCOc1cc(N2CCOCC2)c(OCC)cc1NC(=O)COc1cccc(Cl)c1", "activity change, negative = inhibition": "-6.69%"}, {"smiles": "COc1ccc(-c2nc(-c3ccccc3)no2)c(OC)c1", "Potency": "1.64 µM (active)"}, {"smiles": "Cc1nnc(SCC(=O)N2c3ccccc3C(C)(c3ccc(Cl)cc3)CC2(C)C)s1", "note": "(stereo not drawn)", "Potency": "10 µM (active)"}, {"smiles": "NS(=O)(=O)c1ccc(CCNc2nc(C(F)(F)F)nc3ccccc23)cc1", "activity change, negative = inhibition": "-9.35%"}, {"smiles": "Cc1cccc(C(=O)Nc2ccc(C(=O)N/N=C/c3cccc(C)n3)cc2)c1", "activity change, negative = inhibition": "-11.5% [at 46.1 µM]"}, {"smiles": "COc1cccc2c1C(=O)c1c(O)c3c(c(O)c1C2=O)CC(O)(C(C)=NNC(=O)c1ccc(Cl)c(Cl)c1)CC3OC1CC(N)C(O)C(C)O1", "note": "(stereo not drawn)", "Potency": "0.398 µM (active)"}, {"smiles": "Cc1csc(=O)n1CC(=O)Nc1ccc(S(C)(=O)=O)cc1", "activity change, negative = inhibition": "-0.731% [at 46.1 µM]"}, {"smiles": "Nc1ncnc2c1cnn2C1CC(O)C(CO)O1", "note": "(stereo not drawn)", "activity change, negative = inhibition": "-5.6% [at 46.1 µM]"}, {"smiles": "Cc1nn(-c2ccccc2)c(C)c1C(=O)OCC(=O)NC(=O)NC1CCCCC1", "activity change, negative = inhibition": "-23%"}, {"smiles": "CCOC(=O)CSc1nc2sc3c(c2c(=O)[nH]1)CC(C)(C)OC3", "activity change, negative = inhibition": "20%"}, {"smiles": "Cc1cccc(C=CC(=O)c2ccc(Cl)cc2)c1", "activity change, negative = inhibition": "-0.612%"}, {"smiles": "COCCn1c(SC(C)C(=O)NC2CC2)nnc1-c1cccc(C)c1", "note": "(stereo not drawn)", "activity change, negative = inhibition": "-8.47% [at 46.1 µM]"}, {"smiles": "O=C(CCc1ccccc1Cl)Nc1ccc(S(=O)(=O)Nc2nccs2)cc1", "activity change, negative = inhibition": "-5.82%"}, {"smiles": "CC(=O)Oc1cccc(N2C(=O)C3CC=C(Cl)CC3C2=O)c1", "note": "(stereo not drawn)", "activity change, negative = inhibition": "24.4%"}, {"smiles": "O=C(CSc1nncs1)NC1CCCc2ccccc21", "note": "(stereo not drawn)", "activity change, negative = inhibition": "14% [at 46.1 µM]"}, {"smiles": "O=C1/C(=C\\c2ccc(O)cc2)CCC1CNc1ccc(Cl)cc1", "note": "(stereo not drawn)", "activity change, negative = inhibition": "-15%"}, {"smiles": "CCCCCCn1c(CN2CCCCC2)nc2c1c(=O)n(C)c(=O)n2C", "activity change, negative = inhibition": "-21.6%"}, {"smiles": "COc1ccc(N2CCN(C(=O)CCNC(=O)c3ccc(Br)cc3)CC2)cc1", "activity change, negative = inhibition": "-23.1%"}, {"smiles": "O=C(CN1CCSc2ccccc21)N1CCN(c2ccccc2)CC1", "activity change, negative = inhibition": "7.02% [at 46.1 µM]"}, {"smiles": "CCN(CC)S(=O)(=O)c1ccc2[nH]cc(C(=O)NCCc3ccccc3)c(=O)c2c1", "Potency": "0.224 µM (active)"}, {"smiles": "CC1=CCC2C(=O)N(c3cccc(C(=O)NC(C)c4ccccc4)c3)C(=O)C2C1", "note": "(stereo not drawn)", "activity change, negative = inhibition": "-2.44%"}, {"smiles": "O=C(Cn1cnc2ccccc2c1=O)NNC(=O)c1ccccc1F", "activity change, negative = inhibition": "19.1%"}, {"smiles": "CCOC(=O)C1(Cc2ccccc2C)CCCN(C(=O)c2ccc(COC)o2)C1", "note": "(stereo not drawn)", "activity change, negative = inhibition": "-19.9%"}, {"smiles": "COc1ccc(OCCNC(=O)c2cc(C3CC3)nc3c2cnn3C(C)C)cc1", "activity change, negative = inhibition": "-1.23%"}, {"smiles": "C/C(=N\\NC(=O)Cc1ccc(Br)cc1)c1cccnc1", "activity change, negative = inhibition": "3.78% [at 46.1 µM]"}, {"smiles": "COc1ccccc1NC(=O)Nc1nc(CC(=O)Nc2ccccc2F)cs1", "activity change, negative = inhibition": "3.87%"}, {"smiles": "CC(=O)c1ccc(S(=O)(=O)NC2CC(=O)N(c3ccc4c(c3)OCCO4)C2)cc1", "note": "(stereo not drawn)", "activity change, negative = inhibition": "-2.24%"}, {"smiles": "CC1CCN(c2ccc(-c3ccc(NC(=O)c4ccco4)cc3)nn2)CC1", "activity change, negative = inhibition": "13.7%"}, {"smiles": "Cc1cccc(N2CCN(c3ccc(C(=O)O)cc3NC(=O)c3ccccc3F)CC2C)c1", "note": "(stereo not drawn)", "activity change, negative = inhibition": "13.8% [at 46.1 µM]"}]}]}
